Assay outcomes deposited in PubChem by Sanford-Burnham Center for Chemical Genomics.
Artemis inh: Artemis endonuclease inhibitors, primary screen, biochemical, fluorescence intensity, FAM/BHQ-1 hairpin substrate | Protein artemis (Homo sapiens), Q96SD1 | recombinant Artemis, quenched FAM hairpin cleavage fluorescence | inhibition, % at 10 µM | hit rate 0.78% among 30,000 | AID 686954, 2013;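 active = at 10 µM dose, at least 30% inhibition, measured as corrected fluorescence normalized to stimulator and neutral control wells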
Numbers stand for hits. This is one part of a sample in which hits are shown more often than they occur.

Screening c1ccc(-c2nc(N3CCOCC3)c3ccccc3n2)nc1 returned Artemis inh inactive.
Screening COC(=O)CN(C(=O)CSc1nnc(-c2cccc(OC)c2)o1)c1ccc(OC)cc1 returned Artemis inh 34.
For O=C(O)CCCCCCCCCC(=O)c1cccs1 the results were Artemis inh inactive.
`Cc1nnc(C)n1/N=C/c1cccn1C` gave Artemis inh inactive.
For CNc1nc(-c2c[nH]c3ccccc23)cs1 the results were Artemis inh 38.
Screening CCN(CC)c1ccc(NC(=O)CSc2nc3ccccc3c(=O)[nH]2)cc1 returned Artemis inh inactive.
Screening Cc1cc(C)c(NC(=O)c2ccc(CN3CCc4ccccc4C3)cc2)c(C)c1 returned Artemis inh inactive.
Cc1cccc(C(=O)N2CCN(c3ccc([N+](=O)[O-])c(N4CCOCC4)c3)CC2)c1 was read as Artemis inh inactive.
For CCOc1ccc(/C(O)=C2\C(=O)C(=O)N(c3cc(C)on3)C2c2ccccc2OC)cc1 (stereo unspecified) the results were Artemis inh inactive.
`COc1cccc(-c2nnc(SCC(=O)N3CCOCC3)o2)c1` gave Artemis inh inactive.
For COC(=O)c1nn(-c2ccccc2)c(Sc2ccc(C)cc2)c1/C=N/O the results were Artemis inh inactive.
For Cc1ccc(C(=O)N/C(=C\c2ccc(-c3cc(Cl)ccc3Cl)o2)C(=O)NCc2cccnc2)cc1 the results were Artemis inh 34.
`Cc1ccccc1C(=O)OCCCN=C1NS(=O)(=O)c2ccccc21` gave Artemis inh inactive.
`COc1cc(/C=N\NC(=O)Cn2nnc3ccccc32)cc(OC)c1OC` gave Artemis inh inactive.
Screening CC(C)CC(=O)Nc1ccc(N2CCOCC2)cc1 returned Artemis inh inactive.
`CCN(CC)c1ccc(C(=O)n2cnc3ccccc32)cc1` gave Artemis inh 30.
COc1cccc(/C=N/NC(=O)c2ccc(-c3ccccc3)cc2)c1O was read as Artemis inh inactive.
`O=C(CSc1nnc(-c2ccccc2)o1)OCc1ccccc1` gave Artemis inh inactive.
COc1ccc(Br)cc1/C=N/NC(=O)c1nc(-c2ccccc2)n2c1CCCCC2 was read as Artemis inh 30.
For CCCCC(=O)Nc1ccc(NC(=O)C2CC2)nc1 the results were Artemis inh inactive.
For C/C(=N/OCC(=O)Nc1ccc(C)cc1C)c1cccs1 the results were Artemis inh inactive.
Screening Cc1ccc(-n2ncc(-c3nnc(SCC(=O)NC4CCCC4)o3)c2N)cc1C returned Artemis inh inactive.
COc1cccc(CN(C(=O)c2ccco2)C(C(=O)NC2CCCC2)c2cccnc2)c1 (stereo unspecified) was read as Artemis inh inactive.
`Cc1ccc(C(=O)N2CCN(c3ccc([N+](=O)[O-])c(NCc4ccco4)c3)CC2)cc1` gave Artemis inh 31.
For COc1ccc(NC(=O)c2cccs2)cc1 the results were Artemis inh inactive.
`C=CCSC(=C(C#N)C#N)c1cc2c([nH]1)CCCC2` gave Artemis inh inactive.
For CONC(=O)C1CCN(C(=O)OCc2ccccc2)CC1 the results were Artemis inh inactive.
`CCOc1ccc(C(=O)Nc2ccc(N3CCCC3)cc2)cc1` gave Artemis inh inactive.
c1ccc(-c2nc(N3CCCCCC3)c3ccccc3n2)nc1 was read as Artemis inh 78.
For N#Cc1c(NCCN)nc(-c2ccccc2)c2c1CCCC2 the results were Artemis inh inactive.
Screening Cc1nn(-c2ccccc2)c(Cl)c1C(=O)Nc1nnc(C2CCCC2)s1 returned Artemis inh inactive.
Screening O=C(CSCc1cccc(Cl)c1)N1CCN(Cc2ccc3c(c2)OCO3)CC1 returned Artemis inh inactive.
For CCOC(=O)c1ccc(NC2=CC(=O)C(=O)c3ccccc32)cc1 the results were Artemis inh 66.
Screening CCN(CC)CCN1C(=O)C(=O)/C(=C(/O)c2ccc(OC)cc2)C1c1ccco1 (stereo unspecified) returned Artemis inh inactive.
CCOC(=O)c1ccc(NC(=O)CCOc2ccccc2)cc1 was read as Artemis inh inactive.
Screening COc1ccc(S(=O)(=O)N2CCC(C(=O)N3CCCCCC3)CC2)cc1 returned Artemis inh inactive.
`CC(C)(C)c1cc(/C=N/NC(=O)Cc2nc3ccccc3[nH]2)cc(C(C)(C)C)c1O` gave Artemis inh 32.
`O=C(Nc1c(Cl)cc(Cl)cc1C(=O)NCc1cccnc1)c1ccc(Cl)cc1Cl` gave Artemis inh inactive.
CCC(Sc1nc2ccccc2s1)C(=O)Nc1cc(C)on1 (stereo unspecified) was read as Artemis inh inactive.
Screening COc1cccc(C(C(=O)NC2CCCC2)N(Cc2ccc(C)cc2)C(=O)c2ccco2)c1OC (stereo unspecified) returned Artemis inh inactive.
COc1ccc(NC(=O)CSc2nc(C)cc(C)n2)cc1 was read as Artemis inh inactive.
Screening COc1ccc2nc(NC(=O)C3CCN(S(=O)(=O)c4cnc[nH]4)CC3)sc2c1 returned Artemis inh inactive.
